# Source: PubChem BioAssay (several laboratories)
# PERK inhibitor: blocks human PERK kinase | hit rate 0.17% among 220,000 | Q9NZJ5 | inhibition, % at 5.6 µM | CHO PERK-DD fusion, SEAP luminescence translation reporter;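 active means inhibition above the mean inhibition of all tested compounds plus 3 SD, set separately per screening campaign, cut at about 2.9% in these data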;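 further: PERK kinase domain activated by AP20187 dimerizer at 100 nM; 0% = DMSO with dimerizer and 100% = rapamycin at 8.4 µM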
# ROMK primary: modulates human ROMK potassium channel activity; P48048; Tet-inducible ROMK, thallium flux fluorescence; actives lie on both sides; B-score at 10 µM; hit rate 2% among 130,000; AID 1918;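 active means signal ratio slope over the read window, or its plate-corrected B-score, at least 3 SD from the plate mean, either direction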;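 further: B-score of the F/F0 ratio slope over 7 to 12 s after thallium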
# WT yeast gro inh: growth inhibition of WT yeast, mitochondrial fusion screen | mitochondrial fusion phenotypic screen, WT strain | inhibition, % at 10 µM | hit rate 2.1% among 190,000 | AID 1362; in the data active means inhibition above about 58%; tested in S. cerevisiae
# Arbovirus anti: blocks arbovirus infection; arbovirus infection cell-based antiviral screen; inhibition, % at 10 µM; AID 1251; hit rate 0.37% among 200,000; in the data active means inhibition above about 30%
# ROMK retest: human ROMK channel modulation, retest confirmation; shares compounds with ROMK primary; ROMK thallium flux, fluorescence ratio; active compounds read low; normalized thallium flux (F/F0 slope) at 10 µM; hit rate 54% among 3,000;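 active means Flux at 10 µM at least 3 SD below or above vehicle control mean in one or both replicates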
# Numbers without * were called inactive; u = inconclusive; x = no result given. Rows were chosen to be rich in hits. Some 3.3% of all compounds tested hit in one or more screens of this group.
SMILES,PERK inhibitor,ROMK primary,WT yeast gro inh,Arbovirus anti,ROMK retest
CC(C)COc1ccc(C(=O)OC2CC(C)(C)OCC2CN(C)C)cc1 (stereo not drawn),-1,-3.7*,4,-7,0.055*
Cc1ccc(-c2nnc(SCC(C)C)n2C)cc1,0,x,13,-6,x
CCC(C)Sc1nc2c(c(=O)[nH]c(=O)n2C)n1CCc1ccccc1 (stereo not drawn),0,x,14,7,x
CCOc1cc(CNc2ccc3c(c2)OCCO3)cc(Br)c1OC,-1,4.9*,27,-7,0.076
OC1CCN(c2c3c(nc4cc(-c5ccc(F)cc5)nn24)CCC3)CC1,-1,x,8,-10,x
CC(NC(=O)c1ccc(Br)s1)c1ccncc1 (stereo not drawn),2,x,10,7,x
O=C(O)c1ccc(-c2nc(-c3cccc(C(F)(F)F)c3)cs2)cc1,0,3.1*,8,28,0.087
O=C(c1ccncc1)c1ccc(N2CCN(C3CC(=O)N(Cc4ccccc4)C3=O)CC2)cc1 (stereo not drawn),-1,-4*,9,5,u
CCS(=O)(=O)N1CCCC(C(=O)NCCCN2CCCC2=O)C1 (stereo not drawn),2,x,-2,0,x
CCOc1ccccc1C(=O)Nc1ccccc1O,1,-0.08,51,-2,x
COC(=O)c1cccc(-c2ccc(C(c3c(C)[nH][nH]c3=O)c3c(C)[nH][nH]c3=O)o2)c1,1,-1.4,-17,-10,x
CCN1CCN(C(=O)CN(c2cc(OC)ccc2OC)S(C)(=O)=O)CC1,0,x,-13,11,x
C=CCn1c(SCc2c(C)noc2C)nc2cc(C(=O)O)ccc2c1=O,0,6*,8,-17,u
Fc1ccc(-c2cnn3c(-c4cccs4)ccnc23)cc1,1,-2.3*,5,2,0.063*
O=C(/C=C/c1ccccc1Cl)Nc1ccncc1,2,x,13,-7,x
COc1ccc(-c2cc(C(=O)Nc3cc(C)nn3-c3ccccc3)no2)cc1OC,2,3.7*,23,-12,0.077
Cc1ccc(OC(=S)Nc2ccc(O)cc2)cc1,2,-5.1*,8,-10,0.043*
CCOC(=O)c1c(C)n(C)c2ccc(OCC(O)Cn3nc(C)cc3C)cc12 (stereo not drawn),0,x,-25,-12,0.067*
COc1cccc(OCC(=O)NNC(=O)C(=O)N2CCCC2)c1,1,0.57,-11,4,x
COc1ccc(-n2c(-c3cnccn3)n[nH]c2=S)cc1,2,x,-1,10,0.086
CCOc1ccc(CNC(=O)CCCOc2cc(=O)n(C)c3ccccc23)cc1,-2,x,-14,-9,x
CCCCCCCCCCCCCCCCn1cc[n+](C)c1,1,-2.2,96,-25,0.065*
O=C1OC(/C=C/c2ccc(Cl)cc2Cl)=NC/1=C\c1cccs1,1,-2.9*,-17,13,0.059*
O=C(C[n+]1cccc(CNC(=O)c2ccc(OC(F)F)cc2)c1)Nc1ccc(F)cc1,1,-1.4,-6,2,x
Oc1c(Br)cc(Br)cc1C=NCc1ccccc1,0,3.9*,11,-2,u
SMILES,PERK inhibitor,ROMK primary,WT yeast gro inh,Arbovirus anti,ROMK retest
CC(O)CNc1nc2ccccc2n1CC(=O)NC12CC3CC(CC(C3)C1)C2 (stereo not drawn),0,-2.7*,-11,12,0.066*
Cc1cc(O)cc(O)c1-c1onc(C(F)(F)F)c1-c1cscn1,1,-0.96,-2,5,x
Cc1ccc2nsnc2c1NC(=O)CCl,1,-13*,-10,12,0.079
N#CC(C#N)=C1C=CC=CN1/C(=C\c1ccco1)C(=O)c1ccccc1,-1,-6*,-21,-32,0.036*
O=C(Nc1ccc(S(=O)(=O)N2CCCCC2)cc1)c1ccc(CN2CCOCC2)cc1,0,x,-9,-17,0.059*
COC(=O)CSc1nnc(CNc2ccc(OC)cc2)n1C,0,0.53,14,-1,x
CCCNCc1cc(OC)c(OCCC)cc1Cl,0,x,-8,2,x
O=C(CSc1nc2ccccc2o1)N1CCN(S(=O)(=O)c2ccc3ccccc3c2)CC1,1,-3.6*,8,16,0.076
COc1cc(-c2nc3cnccn3c2Nc2ccc(C)cc2)ccc1O,-1,-3.4*,-11,-13,0.066*
COc1ccc(C2C(C#N)=C(N)Oc3c2ccc2cccnc32)cc1OC (stereo not drawn),-1,6.7*,4,-18,0.077
CCC1(C)Cc2ccccc2-c2nc3n(c(=O)c21)CCS3 (stereo not drawn),-2,-0.51,12,5,x
